Data: the supplement of paper PMC6089552
In all, about 3,200 compounds went through this assay and about 300 (9.4%) showed activity. The list comes from a sample in which actives are over-represented; it also holds similar structures and randomly drawn compounds.

Tested on: A673/TR/shEF
Experiment: cell viability (LOESS-normalised, relative to median of negative controls) (log2 ratio); higher = more viable cells (less compound effect), active = hit call of the paper (over 3 MAD below the median)
Details: treatment time: 72 h
In short: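 Doxycycline, present or absent from 24 h before compounds, was used to induce EWS-FLI1 shRNA knockdown in A673/TR/shEF Ewing sarcoma cells at 1,500 per well in 384-well plates. Cells then received library compounds at two or more concentrations, or DMSO controls, for three days. Viability was measured by CellTiter-Glo luminescence on an Envision reader, and per-plate LOESS correction, division by the negative-control median and log2 transformation followed.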

[1] = 0.25 µM, library screen: screen1, EWS-FLI1 expression: high (no doxycycline)
[2] = 0.25 µM, library screen: screen1, EWS-FLI1 expression: low (doxycycline-induced shRNA knockdown)
[3] = 2.5 µM, library screen: screen1, EWS-FLI1 expression: high (no doxycycline)
[4] = 2.5 µM, library screen: screen1, EWS-FLI1 expression: low (doxycycline-induced shRNA knockdown)
[5] = 0.103 µM, library screen: screen3, EWS-FLI1 expression: high (no doxycycline)
[6] = 0.103 µM, library screen: screen3, EWS-FLI1 expression: low (doxycycline-induced shRNA knockdown)
[7] = 0.308 µM, library screen: screen3, EWS-FLI1 expression: high (no doxycycline)
[8] = 0.308 µM, library screen: screen3, EWS-FLI1 expression: low (doxycycline-induced shRNA knockdown)
[9] = 0.926 µM, library screen: screen3, EWS-FLI1 expression: high (no doxycycline)
[10] = 0.926 µM, library screen: screen3, EWS-FLI1 expression: low (doxycycline-induced shRNA knockdown)
[11] = 2.8 µM, library screen: screen3, EWS-FLI1 expression: high (no doxycycline)
[12] = 2.8 µM, library screen: screen3, EWS-FLI1 expression: low (doxycycline-induced shRNA knockdown)
[13] = 8.3 µM, library screen: screen3, EWS-FLI1 expression: high (no doxycycline)
[14] = 8.3 µM, library screen: screen3, EWS-FLI1 expression: low (doxycycline-induced shRNA knockdown)
[15] = 25 µM, library screen: screen3, EWS-FLI1 expression: high (no doxycycline)
[16] = 25 µM, library screen: screen3, EWS-FLI1 expression: low (doxycycline-induced shRNA knockdown)

Measured: cell viability (log2)

CSCCC(NC=O)C(=O)NC(CC(C)C)C(=O)NC(Cc1ccccc1)C(=O)O (stereo not given)
inactive: [1] 0.0125 | [2] 0.0891 | [3] 0.0974 | [4] 0.0808

Cn1cncc1[C@@](N)(c1ccc(Cl)cc1)c1ccc2c(c1)c(-c1cccc(Cl)c1)cc(=O)n2C
active: [7] -0.29 | [9] -0.324 | [11] -0.403 | [12] -0.128 | [13] -0.472 | [14] -0.135 | [15] -0.511 | [16] -0.303
inactive: [5] -0.139 | [6] -0.0373 | [8] -0.0603 | [10] -0.0604

COc1ccccc1C1NC(=S)NC(C)=C1C(=O)Nc1cccc(Cl)c1 (stereo not given)
inactive: [1] 0.0961 | [2] 0.101 | [3] 0.0795 | [4] 0.0861

O=C(O)C(O)C(O)(Cc1ccc(O)cc1)C(=O)O (stereo not given)
inactive: [1] 0.147 | [2] 0.0709 | [3] 0.147 | [4] 0.089

C[C@@H]1CC[C@@]2(OC1)O[C@H]1C[C@H]3[C@@H]4CC[C@H]5C[C@@H](O)CC[C@]5(C)[C@H]4C[C@@H](O)[C@]3(C)[C@H]1[C@@H]2C
inactive: [1] 0.0822 | [2] 0.0668 | [3] 0.111 | [4] 0.136

COc1ccccc1C=CC(=O)O
inactive: [1] 0.0113 | [2] -0.0457 | [3] 0.102 | [4] 0.0515

O=C1C=CC(=C(c2ccc(O)cc2)c2ccc(O)cc2)C=C1
inactive: [1] 0.083 | [2] 0.0465 | [3] 0.0975 | [4] 0.0767

CN(C)c1ccc(C(=C2C=CC(=[N+](C)C)C=C2)c2ccc(N(C)C)cc2)cc1
active: [11] -0.295 | [12] -0.547 | [13] -2.54 | [14] -1.19 | [15] -4.26 | [16] -1.87
inactive: [5] 0.0956 | [6] -0.0594 | [1] 0.105 | [2] 0.00922 | [7] 0.0542 | [8] 0.0588 | [9] 0.098 | [10] 0.0226 | [3] 0.0691 | [4] 0.106

COc1ccc(-c2cc(=O)c3c(OC)cc(OC)cc3o2)cc1
inactive: [1] 0.0279 | [2] 0.0681 | [3] 0.0807 | [4] 0.22

CC(=O)Oc1cc(C)c2c(c1C(OC(C)=O)OC(C)=O)Oc1c(c(C)c(OC(C)=O)c3c1C(OC(C)=O)OC3=O)OC2=O (stereo not given)
inactive: [1] 0.0407 | [2] 0.0968 | [3] 0.0425 | [4] 0.133
